The panel holds about 83,000 compounds, 20% with a hit somewhere; the sample as a whole holds those more often.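 Treatment: one concentration, 48 hours, 96-well format. Scoring: percent growth, with anything below 10 considered active.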 Active and inactive are the calls of the source.
tested on: NCI-H23 lung; test: NCI-60 one-dose screen, 48 h (100 = growth as untreated, 0 = no growth, -100 = all killed); conditions: 10 µM
Procedure: Growth inhibition of the NCI-H23 human Non-Small Cell Lung tumor cell line is measured as a screen for anti-cancer activity. Cells are grown in 96 well plates and exposed to the test compound for 48 hours. Compounds are tested at a single concentration, which is 10^-5 M for most compounds. The reported endpoint is percent growth (GI% or GIPRCNT), where numbers from 0 - 100% represent growth inhibition, and numbers from -100% - 0 represent cell death. For example, a value of 40 represents 60% growth inhibition. A value of 0 means no net growth occurred over the course of the experiment. A value of -40 indicates 40% of cells at the beginning of the experiment died by the end of the experiment. A value of -100 means all cells are dead at the end of the experiment.
NCI-60 Human Tumor Cell Lines Screen was performed using the standard one-dose NCI protocol, which is described in more detail at https://dtp.cancer.gov/discovery_development/nci-60/default.htm.
Compounds with GIPRCNT values below 10 were considered active. Activity score was based on GIPRCNT using the following formula: […]
Score is 0 for GIPRCNT values of 100 or above, 50 for GIPRCNT values of 0, and 100 for GIPRCNT values of -100.

Row | Structure (SMILES) | growth
1 | O=[N+]([O-])c1ccc(NCSc2ccc(Cl)cc2)cc1 | 99.4% (inactive)
2 | COc1cccc(C2C(C#N)=C(N)Oc3cc(N)ccc32)c1 (stereo not given) | 37.8% (inactive)
3 | CC(=O)N[C@H](C(=O)N[C@@H](CCCNC(=N)N)C(=O)N[C@@H](CCCCN)C(=O)N[C@@H](CCCNC(=N)N)C(=O)N[C@]1(C)CCCCCC/C=C\CCC[C@@](C)(C(=O)N[C@@H](CCCNC(=N)N)C(=O)N[C@@H](CCC(=O)O)C(=O)N[C@@H](CC(C)C)C(=O)N[C@H](C(=O)N[C@@H](CCC(=O)O)C(N)=O)C(C)C)NC(=O)[C@H](CCC(N)=O)NC(=O)[C@H](CC(C)C)NC(=O)[C@H](CC(C)C)NC(=O)[C@H](CCCNC(=N)N)NC(=O)[C@H](CCCNC(=N)N)NC(=O)[C@H](CC(C)C)NC1=O)C(C)C | 1.83% (active)
4 | Nc1ccccc1NC(=O)c1ccc(CCCC(=O)Nc2ccc(C3CC3N)cc2)cc1 (stereo not given) | 37.2% (inactive)
5 | c1ccc(CSc2ncccc2-c2nnc(SCCN3CCOCC3)o2)cc1 | 104% (inactive)
6 | Nc1ncc(-c2cnn(C3CCNCC3)c2)cc1-c1nc2ccccc2o1 | 20.2% (inactive)
7 | CCc1cc(Cl)c(OC)c(C(=O)NCC2CCCN2CC)c1O (stereo not given) | 85.5% (inactive)
8 | O=S(=O)(NCCCNc1nccc(-c2cn(-c3ccccc3)nc2-c2ccc(Cl)c(O)c2)n1)c1ccccc1 | 78.5% (inactive)
9 | CCOC(=O)c1sc2ncnc(Nc3ccc4c(cnn4C(=O)Nc4ccc(C)c(Cl)c4)c3)c2c1C | 91.4% (inactive)
10 | Cn1c2ccccc2c2c3[nH][nH]c(=O)c3c3c4ccccc4[nH]c3c21 | 19.2% (inactive)
11 | O=C(Nc1ccc(F)cc1)c1cc2ccccc2cc1O | 61.8% (inactive)
12 | COc1ccc([C@H]2[C@H](C(=O)Nc3cccnc3)c3ccccc3C(=O)N2c2ccccc2)cc1 | 90.5% (inactive)
13 | COc1ccc(-c2nn(-c3cccc(Cl)c3)cc2-c2nc(N)[nH]c(=O)c2C#N)cc1 | 42.7% (inactive)
14 | CCN(CC)CCN1c2nc3ccccc3cc2Sc2cc3ccccc3nc21 | -5.59% (active)
15 | COc1cc(C(=O)/C=C/c2c[nH]c3ccccc23)cc(OC)c1OC | 16.1% (inactive)
16 | CCn1c(SC/C(=N/O)c2ccccc2)nnc1-c1ccccc1 | 103% (inactive)
17 | CCOC(=O)C(C)(c1ccccc1)c1ccccc1 | 106% (inactive)
18 | Cc1ccc(S(=O)(=O)N/N=C2\CCCc3ccccc32)cc1 | 87.1% (inactive)
19 | CC(=O)C1CCC2C3CC=C4CC(SC(=N)N)CCC4(C)C3CCC12C (stereo not given) | 61.8% (inactive)
20 | Nc1nc(-c2cccnc2)nc2c1sc(=S)n2-c1ccccc1 | 103% (inactive)

Row | Structure (SMILES) | growth
21 | Cc1cn(-c2cc(F)cc(NC(=O)c3ccc(C)c(Nc4nccc(-c5cccnc5)n4)c3)c2)cn1 | 94.2% (inactive)
22 | COc1cc(-c2nn(-c3ccc(NC(=O)NCCCNC(=O)c4ccccc4)cc3)cc2-c2ccncc2)ccc1Cl | 28.8% (inactive)
23 | COc1ccc(/C=C2/SC(=S)NC2=O)c(OC)c1OC | 73.9% (inactive)
24 | Cc1ccc(NC(=S)NNC(=S)Nc2ccc(C)cc2)cc1 | 72.8% (inactive)
25 | O=C(O)c1cn(C2CC2)c2cc(N3CCN(C(=O)c4cc(-c5ccc(Cl)cc5)nc5ccccc45)CC3)c(F)cc2c1=O | 82.2% (inactive)
26 | COc1ccc(-c2nn(-c3cccc(Cl)c3)cc2-c2cc(-c3ccccc3)[nH]c(=O)c2C#N)cc1 | 26.6% (inactive)
27 | CCCCN(CCCC)C(=O)[C@H](CC)[C@@H]1CC[C@@H](C)[C@@H]([C@H](C)[C@@H](O)[C@@H](C)C(=O)[C@H](CC)C2O[C@]3(C=C[C@@H](O)[C@]4(CC[C@@](C)([C@H]5CC[C@](O)(CC)[C@H](C)O5)O4)O3)[C@H](C)C[C@@H]2C)O1 (stereo not given in full) | -11.8% (active)
28 | COc1ccc(CCN2CCC(Nc3nc4ccccc4n3Cc3ccc(F)cc3)CC2)cc1 | 47.1% (inactive)
29 | NC1=CC(=O)C(=O)c2cccnc21 | 18.7% (inactive)
30 | COc1ccccc1N1CCCSC1=Nc1ccccc1 | 104% (inactive)
31 | Cc1cc(SC#N)cc(C(C)(C)C)c1O | 93.1% (inactive)
32 | NNC(=O)Oc1c(Cl)cc(Cl)cc1[N+](=O)[O-] | 97.8% (inactive)
33 | CC(C)Cc1ccc([C@H](C)C(=O)O)cc1 | 105% (inactive)
34 | COc1cccc(N=Nc2cccc(OC)c2)c1 | 86.4% (inactive)
35 | O=C(N/N=C/c1cc([N+](=O)[O-])ccc1O)c1cccc2ccccc12 | 45.3% (inactive)
36 | O=C(CCCCC(=O)Oc1c(Cl)cc(Cl)cc1[N+](=O)[O-])Oc1c(Cl)cc(Cl)cc1[N+](=O)[O-] | 96.5% (inactive)
37 | COc1ccc(N=Nc2cc(OC)c(OC)c(OC)c2)cc1 | 77.3% (inactive)
38 | CCOC(=O)C1=CSC2=NC3=C(CCC/C3=C\c3ccc(Cl)cc3)C(c3ccc(Cl)cc3)N12 (stereo not given) | 83.8% (inactive)
39 | O=C(CCn1cnc2c(cc(-c3ccccc3)n2-c2ccccc2)c1=O)Nc1ccc(F)cc1 | 76.1% (inactive)
40 | CC(C)(C)OC(=O)N1CCc2c(sc3ncnc(N/N=C/c4cccc(Br)c4)c23)C1 | 55.3% (inactive)
